Source: the supplement of paper PMC8728848
Shown is part of a subset that was picked to be rich in the strongest signals.

Legend:
Assay in all cases: glycan array binding signal (z-score within array); higher = stronger binding
Conditions in all cases: glycan notation: IUPAC condensed, linker removed
[1] = molecular target: Fuc(a1-2)Gal(b1-3)[Fuc(a1-4)]GlcNAc(b1-2)Man(a1-3)[Fuc(a1-2)Gal(b1-3)[Fuc(a1-4)]GlcNAc(b1-2)Man(a1-3)]Man(b1-4)GlcNAc(b1-4)GlcNAc
Summary of the method: (§1)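 Glycan array data were curated from 3228 arrays in the Consortium for Functional Glycomics database and kept only where the protein sequence was available. Glycan names were converted to IUPAC-condensed notation, and columns mapping to the same glycan were averaged. The binding signal is a within-array Z-score, averaged across arrays of the same protein sequence at different concentrations or buffers and across linkers. Negative Z-scores can be read as non-binding.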

[2] = molecular target: Fuc(a1-2)Gal(b1-4)GlcNAc(b1-2)Man(a1-3)[Fuc(a1-2)Gal(b1-4)GlcNAc(b1-2)Man(a1-6)]Man(b1-4)GlcNAc(b1-4)GlcNAc
Summary of the method: as §1

[3] = molecular target: Fuc(a1-2)Gal(b1-4)GlcNAc(b1-2)Man(a1-3)[Fuc(a1-2)Gal(b1-4)GlcNAc(b1-2)Man(a1-6)]Man(b1-4)GlcNAc(b1-4)[Fuc(a1-6)]GlcNAc
Summary of the method: as §1

[4] = molecular target: Fuc(a1-2)Gal(b1-4)GlcNAc(b1-3)[Fuc(a1-2)Gal(b1-4)GlcNAc(b1-6)]GalNAc
Summary of the method: as §1

[5] = molecular target: Fuc(a1-2)Gal(b1-4)[Fuc(a1-3)]GlcNAc(b1-3)GalNAc
Summary of the method: as §1

[6] = molecular target: Fuc(a1-2)Gal6S(b1-3)GlcNAc
Summary of the method: as §1

[7] = molecular target: Fuc(a1-2)[Gal(a1-3)]Gal(b1-3)GalNAc(b1-3)Gal(a1-4)Gal(b1-4)Glc
Summary of the method: as §1

[8] = molecular target: Fuc(a1-2)[Gal(a1-3)]Gal(b1-4)GlcNAc(b1-2)Man
Summary of the method: as §1

[9] = molecular target: Fuc(a1-2)[GalNAc(a1-3)]Gal(b1-4)GlcNAc(b1-2)Man(a1-3)[Fuc(a1-2)[GalNAc(a1-3)]Gal(b1-4)GlcNAc(b1-2)Man(a1-6)]Man(b1-4)GlcNAc(b1-4)GlcNAc
Summary of the method: as §1

[10] = molecular target: Fuc(a1-3)[Gal3S(b1-4)]Glc
Summary of the method: as §1

[11] = molecular target: Fuc(a1-3)[Gal3S(b1-4)]GlcNAc6S
Summary of the method: as §1

[12] = molecular target: Gal(a1-3)Gal(b1-3)GlcNAc(b1-2)Man(a1-3)[Gal(a1-3)Gal(b1-3)GlcNAc(b1-2)Man(a1-6)]Man(b1-4)GlcNAc(b1-4)GlcNAc
Summary of the method: as §1

[13] = molecular target: Gal(a1-3)Gal(b1-4)GlcNAc(b1-2)Man(a1-3)[Gal(a1-3)Gal(b1-4)GlcNAc(b1-2)Man(a1-6)]Man(b1-4)GlcNAc(b1-4)GlcNAc
Summary of the method: as §1

[14] = molecular target: Gal(a1-3)[Gal(a1-4)]Gal(b1-4)GlcNAc
Summary of the method: as §1

[15] = molecular target: Gal(b1-3)GalNAc(a1-3)[Fuc(a1-2)]Gal(b1-4)Glc
Summary of the method: as §1

[16] = molecular target: Gal(b1-3)GlcNAc(b1-2)Man(a1-3)[Gal(b1-3)GlcNAc(b1-2)Man(a1-6)]Man(b1-4)GlcNAc(b1-4)GlcNAc
Summary of the method: as §1

[17] = molecular target: Gal(b1-3)GlcNAc(b1-3)Gal(b1-4)GlcNAc(b1-2)[Gal(b1-3)GlcNAc(b1-3)Gal(b1-4)GlcNAc(b1-6)]Man(a1-6)[Gal(b1-3)GlcNAc(b1-3)Gal(b1-4)GlcNAc(b1-2)Man(a1-3)]Man(b1-4)GlcNAc(b1-4)[Fuc(a1-6)]GlcNAc
Summary of the method: as §1

[18] = molecular target: Gal(b1-3)GlcNAc(b1-3)Gal(b1-4)GlcNAc(b1-3)Gal(b1-4)GlcNAc(b1-2)[Gal(b1-3)GlcNAc(b1-3)Gal(b1-4)GlcNAc(b1-3)Gal(b1-4)GlcNAc(b1-6)]Man(a1-6)[Gal(b1-3)GlcNAc(b1-3)Gal(b1-4)GlcNAc(b1-3)Gal(b1-4)GlcNAc(b1-2)Man(a1-3)]Man(b1-4)GlcNAc(b1-4)[Fuc(a1-6)]GlcNAc
Summary of the method: as §1

[19] = molecular target: Gal(b1-3)GlcNAc(b1-6)GalNAc
Summary of the method: as §1

[20] = molecular target: Gal(b1-3)[Fuc(a1-4)]GlcNAc(b1-3)Gal(b1-4)[Fuc(a1-3)]GlcNAc
Summary of the method: as §1

[21] = molecular target: Gal(b1-4)GlcNAc(b1-3)Gal(b1-4)GlcNAc(b1-2)[Gal(b1-4)GlcNAc(b1-3)Gal(b1-4)GlcNAc(b1-6)]Man(a1-6)[Gal(b1-4)GlcNAc(b1-3)Gal(b1-4)GlcNAc(b1-2)Man(a1-3)]Man(b1-4)GlcNAc(b1-4)GlcNAc
Summary of the method: as §1

[22] = molecular target: Gal(b1-4)GlcNAc(b1-3)Gal(b1-4)GlcNAc(b1-3)Gal(b1-4)GlcNAc(b1-3)Gal(b1-4)GlcNAc(b1-2)[Gal(b1-4)GlcNAc(b1-3)Gal(b1-4)GlcNAc(b1-3)Gal(b1-4)GlcNAc(b1-3)Gal(b1-4)GlcNAc(b1-6)]Man(a1-6)[Gal(b1-4)GlcNAc(b1-3)Gal(b1-4)GlcNAc(b1-3)Gal(b1-4)GlcNAc(b1-3)Gal(b1-4)GlcNAc(b1-2)Man(a1-3)]Man(b1-4)GlcNAc(b1-4)[Fuc(a1-6)]GlcNAc
Summary of the method: as §1

[23] = molecular target: Gal(b1-4)GlcNAc(b1-3)Gal(b1-4)GlcNAc(b1-3)Gal(b1-4)GlcNAc(b1-3)Gal(b1-4)GlcNAc(b1-3)Gal(b1-4)GlcNAc(b1-2)[Gal(b1-4)GlcNAc(b1-3)Gal(b1-4)GlcNAc(b1-3)Gal(b1-4)GlcNAc(b1-3)Gal(b1-4)GlcNAc(b1-3)Gal(b1-4)GlcNAc(b1-6)]Man(a1-6)[Gal(b1-4)GlcNAc(b1-3)Gal(b1-4)GlcNAc(b1-3)Gal(b1-4)GlcNAc(b1-3)Gal(b1-4)GlcNAc(b1-3)Gal(b1-4)GlcNAc(b1-2)Man(a1-3)]Man(b1-4)GlcNAc(b1-4)[Fuc(a1-6)]GlcNAc
Summary of the method: as §1

[24] = molecular target: Gal(b1-4)GlcNAc(b1-3)Gal(b1-4)GlcNAc(b1-3)GalNAc
Summary of the method: as §1

[25] = molecular target: Gal(b1-4)GlcNAc(b1-6)[Gal(b1-3)]GalNAc
Summary of the method: as §1

[26] = molecular target: GalNAc(a1-3)Gal
Summary of the method: as §1

[27] = molecular target: GalNAc(b1-3)Gal(a1-4)Gal(b1-4)GlcNAc
Summary of the method: as §1

[28] = molecular target: GalNAc(b1-3)Gal(a1-6)Gal(b1-4)Glc
Summary of the method: as §1

[29] = molecular target: GalNAc(b1-4)Gal(b1-4)Glc
Summary of the method: as §1

[30] = molecular target: GlcNAc(a1-4)Gal(b1-4)GlcNAc(b1-3)Gal(b1-4)GlcNAc
Summary of the method: as §1

[31] = molecular target: GlcNAc(b1-3)Gal(b1-4)GlcNAc(b1-3)Gal(b1-4)GlcNAc(b1-3)Gal(b1-4)GlcNAc(b1-2)[GlcNAc(b1-3)Gal(b1-4)GlcNAc(b1-3)Gal(b1-4)GlcNAc(b1-3)Gal(b1-4)GlcNAc(b1-6)]Man(a1-6)[GlcNAc(b1-3)Gal(b1-4)GlcNAc(b1-3)Gal(b1-4)GlcNAc(b1-3)Gal(b1-4)GlcNAc(b1-2)Man(a1-3)]Man(b1-4)GlcNAc(b1-4)[Fuc(a1-6)]GlcNAc
Summary of the method: as §1

[32] = molecular target: GlcNAc(b1-3)Gal(b1-4)GlcNAc(b1-6)[GlcNAc(b1-3)]Gal(b1-4)GlcNAc
Summary of the method: as §1

[33] = molecular target: Kdn(a2-3)Gal(b1-4)GlcNAc
Summary of the method: as §1

[34] = molecular target: Neu5Ac(a2-3)Gal(b1-3)GlcNAc(b1-3)GalNAc
Summary of the method: as §1

[35] = molecular target: Neu5Ac(a2-3)Gal(b1-3)[Neu5Ac(a2-6)]GlcNAc(b1-3)[Fuc(a1-3)[Gal(b1-4)]GlcNAc(b1-6)]Gal(b1-4)Glc
Summary of the method: as §1

[36] = molecular target: Neu5Ac(a2-3)Gal(b1-4)GlcNAc(b1-2)[Neu5Ac(a2-3)Gal(b1-4)GlcNAc(b1-6)]Man(a1-6)[Neu5Ac(a2-3)Gal(b1-4)GlcNAc(b1-2)Man(a1-3)]Man(b1-4)GlcNAc(b1-4)GlcNAc
Summary of the method: as §1

[37] = molecular target: Neu5Ac(a2-3)Gal(b1-4)GlcNAc(b1-3)Gal(b1-4)GlcNAc(b1-3)[Neu5Ac(a2-3)Gal(b1-4)GlcNAc(b1-3)Gal(b1-4)GlcNAc(b1-6)]GalNAc
Summary of the method: as §1

[38] = molecular target: Neu5Ac(a2-3)[GalNAc(b1-4)]Gal(b1-4)Glc
Summary of the method: as §1

[39] = molecular target: Neu5Ac(a2-6)Gal(b1-4)GlcNAc(b1-2)Man(a1-3)[Man(a1-6)]Man(b1-4)GlcNAc(b1-4)GlcNAc
Summary of the method: as §1

[40] = molecular target: Neu5Ac(a2-6)GalNAc
Summary of the method: as §1

[41] = molecular target: Neu5Ac(a2-8)Neu5Ac(a2-3)Gal(b1-3)GalNAc(b1-4)[Neu5Ac(a2-3)]Gal(b1-4)Glc
Summary of the method: as §1

[42] = molecular target: Neu5Ac(a2-8)Neu5Ac(a2-3)Gal(b1-4)GlcNAc
Summary of the method: as §1

[43] = molecular target: Neu5Ac(a2-8)Neu5Gc(a2-3)Gal(b1-4)GlcNAc
Summary of the method: as §1

B1: PX9961X-pdi-531-24-531 (Parabacteroides distasonis) (protein)
chain: DLTEEIHSSVIAENYYNNAGEVMAAMMRPWGHFCGTMQVAQSPWSCNELSSDCAAWPQKGRHGYDNGDWIRLHRHQWIPTDGQVVDAWKKLFEGIGYANNFLTDTENIDFEALQVPMSKAQAQAEMRVYRAYCYWYVMDMFGTAPICEKIGEINPSSKSRAELFAWIEKELNESIPSLSESKTETYGRVSKWGAYALLARLYLNAEIYTGQARWDDCIAACDELAKGGFALDKKWNDTFRADNDKRSTEIIWSIVYDEVYAKGMGWYQRWLHYAHQTGWDLQSGPWNGLVTQPTFYDSFADNDLRKIEGFLIGKQYPRKVDENGNYYYDTTAEPLKGSEEYNGQDLVFVNYIKSMTEGEENSGARSIKYEIQPGTTGDMNNDWVMFRYSEVIYNKAEALMRKNGGKATQEVVDMINSVRQRSFKAEDWEKAKYTTATLTMDEFLAEKGREFAFEGIRRTDLVRFNKFVTTSWWDKTASNEPKRNIFPIPQRQLDANANLSPNEANSLF
What does the source list for B1?
glycan array binding signal (z-score) [1]: 0.026; glycan array binding signal (z-score) [2]: 1.28; glycan array binding signal (z-score) [3]: -0.118; glycan array binding signal (z-score) [4]: -0.351; glycan array binding signal (z-score) [5]: 0.289; glycan array binding signal (z-score) [6]: -0.189; glycan array binding signal (z-score) [7]: -0.567; glycan array binding signal (z-score) [8]: -0.156; glycan array binding signal (z-score) [9]: 0.31; glycan array binding signal (z-score) [10]: 0.374; glycan array binding signal (z-score) [11]: -0.332; glycan array binding signal (z-score) [12]: 3.82; glycan array binding signal (z-score) [13]: 0.935; glycan array binding signal (z-score) [14]: 7.26; glycan array binding signal (z-score) [15]: 0.221; glycan array binding signal (z-score) [16]: 4.29; glycan array binding signal (z-score) [17]: 3.82; glycan array binding signal (z-score) [18]: 7.05; glycan array binding signal (z-score) [19]: 1.52; glycan array binding signal (z-score) [20]: -0.466; glycan array binding signal (z-score) [21]: 2.17; glycan array binding signal (z-score) [22]: 3.6; glycan array binding signal (z-score) [23]: 3.41; glycan array binding signal (z-score) [24]: 0.788; glycan array binding signal (z-score) [25]: -0.374; glycan array binding signal (z-score) [26]: 0.96; glycan array binding signal (z-score) [27]: -0.236; glycan array binding signal (z-score) [28]: 2.61; glycan array binding signal (z-score) [29]: -0.106; glycan array binding signal (z-score) [30]: -0.352; glycan array binding signal (z-score) [31]: 0.524; glycan array binding signal (z-score) [32]: -0.581; glycan array binding signal (z-score) [33]: -0.114; glycan array binding signal (z-score) [34]: -0.825; glycan array binding signal (z-score) [35]: 0.188; glycan array binding signal (z-score) [36]: 0.2; glycan array binding signal (z-score) [37]: -0.773; glycan array binding signal (z-score) [38]: -0.049; glycan array binding signal (z-score) [39]: -0.755; glycan array binding signal (z-score) [40]: -0.425; glycan array binding signal (z-score) [41]: 0.572; glycan array binding signal (z-score) [42]: -0.116; glycan array binding signal (z-score) [43]: 14.4
